Data from PubChem BioAssay (EPA / NIEHS).
Inconclusive results are not listed. The source made the active and inactive calls. The calls were made as follows: active = hit-call score of the fitted dose curve at least 0.9, where 1 is the maximum; inconclusive = response in the unintended direction; inactive = score below 0.9.

Molecular target: human Esterase Plasma (ES), BCHE (gene 590) (UniProt P06276)
Assay: NVS_ENZ_hES: NovaScreen (NVS) Enzymatic Assay for human Esterase Plasma (ES) (AID 2283157)
How it was run: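 Chemicals were added to plasma-extracted human enzyme in a cell-free format, and activity was read colorimetrically after 0.25 hour. Activity loss was referenced to DMSO; concentration-response top dose was 50 uM.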

human Esterase Plasma (ES), BCHE (gene 590), sequence (P06276 whole entry, looked up): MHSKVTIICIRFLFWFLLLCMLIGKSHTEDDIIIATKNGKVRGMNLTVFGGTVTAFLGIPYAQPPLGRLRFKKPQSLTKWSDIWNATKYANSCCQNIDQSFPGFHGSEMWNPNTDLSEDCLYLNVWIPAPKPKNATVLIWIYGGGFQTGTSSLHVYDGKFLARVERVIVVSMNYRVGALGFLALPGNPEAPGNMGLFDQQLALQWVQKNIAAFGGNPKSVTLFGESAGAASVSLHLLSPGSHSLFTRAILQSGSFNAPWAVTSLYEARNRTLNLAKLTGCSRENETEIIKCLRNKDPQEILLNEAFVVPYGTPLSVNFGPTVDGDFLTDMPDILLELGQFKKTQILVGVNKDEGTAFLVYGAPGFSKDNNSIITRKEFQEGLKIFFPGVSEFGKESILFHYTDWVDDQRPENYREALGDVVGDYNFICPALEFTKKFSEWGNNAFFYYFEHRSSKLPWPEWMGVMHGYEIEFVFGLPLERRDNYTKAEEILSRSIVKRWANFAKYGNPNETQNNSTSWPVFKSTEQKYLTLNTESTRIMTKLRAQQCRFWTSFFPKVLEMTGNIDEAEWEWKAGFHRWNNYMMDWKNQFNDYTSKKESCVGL

outcome, inactive:
CCCCOC(=O)c1ccc(O)cc1
c1ccc(C[n+]2cccc3ccccc32)cc1
Oc1ccc2ccccc2c1

AC50, active:
CN(C)c1ccc(C(=C2C=CC(=[N+](C)C)C=C2)c2ccc(N(C)C)cc2)cc1 1.62 µM
COc1cccc([C@H](O)C2CCN(CCc3ccc(F)cc3)CC2)c1OC 18.2 µM
NCc1cccc(C2CCN(C(=O)c3ccc(C#Cc4ccccc4F)o3)CC2)c1 25 µM
Clc1cc(Cl)c2c(c1)N=C1CCCCCN1C2 13.7 µM
CN(C)C(=O)C1(N2CCCCC2)CCN(CC[C@@]2(c3ccc(Cl)c(Cl)c3)CN(C(=O)c3ccccc3)CCO2)CC1 17.5 µM
CCN(CC)C(=O)c1cc(S(=O)(=O)Cc2ccccc2)c(N2CCC(c3ccccc3)CC2)cc1N(CC)CCN(C)C 0.0737 µM
CCOC(=O)O[C@H](C)OC(=O)c1ccc2c(c1)cc(C(=O)NC1CCN(C(C)C)CC1)n2Cc1cc(-c2ccc(Cl)s2)on1 9.43 µM
